From PubChem
AHR activator: activators of human aryl hydrocarbon receptor. AID 2796. activation, % at 5 µM. 320,000 compounds, 2.5% hits. AHR-responsive luciferase reporter cells, luminescence; in the data active = activation above about 47%;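 note: 0% = vehicle wells and 100% = reference agonist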
DAX1 inh-1: blocks DAX1 repression of SF-1 activated StAR promoter; HEK293T StAR-luciferase reporter, SF-1/DAX-1 repression relief; 370,000 compounds, 1.1% hits; inhibition, % at 6.8 µM;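 active = inhibition above the mean over all tested compounds plus 3 SD, cut at about 3.6% in these data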;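 note: 0% = DAX-1 cells with DMSO and 100% = cells lacking DAX-1 with DMSO; higher inhibition means more luminescence from relief of DAX-1 repression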
hgDAF-12 ag: activates the H. glycines DAF-12 receptor ligand-binding domain; HEK293 GAL4-hgDAF12 UAS-luciferase reporter, agonist luminescence; normalized to butyrate control; activation, % at 6.8 µM; 370,000 compounds, 1.8% hits; AID 687014;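 active = activation above a cutoff set at the mean of all screened compounds plus 3 SD, cut at about 10% in these data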;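 note: 0% = DMSO wells and 100% = sodium butyrate wells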
hcDAF-12 act: H. contortus DAF-12 activation, primary screen. HEK293 hcDAF-12 lit1-tk-luc reporter, luminescence; 0% DMSO, 100% Δ7-dafachronic acid. activation, % at 6.8 µM. 370,000 compounds, 1.4% hits;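 active = activation above the mean of all tested compounds plus 3 SD, cut at about 5.5% in these data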;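 note: 100% = response to 3 µM Δ7-dafachronic acid high control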
DAX1 inh-2: inhibitors of human orphan nuclear receptor DAX1 (NR0B1) | 340,000 compounds, 0.99% hits | HEK293 Gal4-DAX1 luciferase reporter, luminescence | AID 504766 | inhibition, % at 6.75 µM;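 active = inhibition above the mean over all tested compounds plus 3 SD, cut at about 4.2% in these data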;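 note: 0% = DAX1-transfected cells with DMSO and 100% = empty-vector control cells with DMSO; inhibition shows as a rise in luminescence from relieved DAX1 repression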
Target sequence (P51843 207-470 limits assumed): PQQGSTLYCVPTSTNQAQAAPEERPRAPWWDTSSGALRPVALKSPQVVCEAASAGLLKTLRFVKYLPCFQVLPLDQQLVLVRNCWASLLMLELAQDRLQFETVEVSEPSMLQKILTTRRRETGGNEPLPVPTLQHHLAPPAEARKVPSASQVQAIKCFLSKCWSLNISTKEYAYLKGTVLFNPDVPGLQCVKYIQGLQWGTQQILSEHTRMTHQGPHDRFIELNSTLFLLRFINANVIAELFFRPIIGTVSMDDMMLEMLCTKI
ssDAF-12 act: activates DAF-12 receptor from parasite S. stercoralis. HEK293 ssDAF-12/GRIP1 lit1-tk-luc reporter, luminescence; % of 3 µM dafachronic acid response. activation, % at 6.8 µM. 370,000 compounds, 1% hits;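 active = activation above the mean over all tested compounds plus 3 SD, cut at about 0.9% in these data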;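 note: 0% = DMSO-only wells and 100% = 3 µM delta7-dafachronic acid wells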
* hit, by the source's call; · = no result given. The list is not random: actives were taken first. Their share in the collection is about 5.7%.

SMILES | AHR activator | DAX1 inh-1 | hgDAF-12 ag | hcDAF-12 act | DAX1 inh-2 | ssDAF-12 act
CCc1noc(C)c1C(=O)N(CC)CC(=O)Nc1ccccc1C(F)(F)F | -1 | 1 | 1 | 0 | 1 | -1
CC(=O)NNC(=O)c1cc2c3ccccc3n(C)c2s1 | 75* | 0 | -1 | 3 | 1 | -1
CN(C)c1ccc(C(O)Cc2nc3ccccc3n2C)cc1 (centres undefined) | 60* | 2 | 0 | 5.6* | -1 | -1
CC(=O)Nc1ccc(-c2cc(-c3ccccc3)nc(-c3ccccc3)n2)cc1 | 9 | 0 | 0 | 2 | 0 | -1
Cn1c(=O)[nH]c(=O)c2c1nc(NCc1ccco1)n2CCCc1ccccc1 | · | 0 | 1 | 0 | 4.5* | -1
CC(C)c1ccc(C(O)Cc2nc3ccccc3n2C)cc1 (centres undefined) | 70* | 0 | -4 | -1 | 4.6* | -1
O=c1c2ccccc2ncn1-c1ccc([N+](=O)[O-])cc1Cl | -2 | 0 | -2 | -3 | 5.0* | -1
O=CNC(n1cnc2c(N3CCOCC3)ncnc21)C(Cl)(Cl)Cl (centres undefined) | 3 | 0 | -2 | -1 | 10.0* | 0
CC1=C(C(=O)NCCCOC(C)C)C2(CCC(C)CC2)OC1=O (centres undefined) | 1 | -1 | -1 | 1 | 2 | 1.0*
O=[N+]([O-])c1ccc(CN2CCOCCOCCN(Cc3ccc([N+](=O)[O-])cc3)CCOCC2)cc1 | 4 | · | · | · | -3 | ·
CCOC(=O)C1=C(C)Nc2nc(C)nn2C1c1ccc(OC)c(OC)c1 (centres undefined) | 3 | 0 | 2 | 1 | 4.6* | -1
CC(=O)Nc1ccc2c(c1)C(=O)c1ccc(Cl)cc1-2 | · | 0 | 0 | 0 | 0 | -1
CCOC(=O)c1cccc(OS(=O)(=O)Cc2ccccc2)c1 | -1 | 0 | 5 | 1 | · | -1
COc1ccc(CC(=O)Nc2ccc(S(=O)(=O)N3CCN(C)CC3)cc2)cc1 | 0 | -1 | -2 | 0 | -1 | -1
CC(=O)c1ccc(N2CCN(S(=O)(=O)c3ccc4c(c3)CCC(=O)N4)CC2)cc1 | · | -1 | 0 | -1 | · | -1
O=C1SCCN1N=Cc1ccc([N+](=O)[O-])o1 | · | -2 | -2 | -1 | 0 | -1
CCOc1ncccc1C(=O)NCC(c1ccco1)N1CCCCC1 (centres undefined) | 2 | 0 | -3 | 0 | 0 | -1
O=C1CC(c2ccccc2F)c2c(c3ccccc3[nH]c2=O)O1 (centres undefined) | 3 | 1 | 3 | 2 | -1 | -1
C[C@H](CO)N1C[C@H](C)[C@@H](CN(C)C(=O)Nc2cccc(F)c2)OCc2cn(nn2)CCCC1=O | · | -1 | 3 | 0 | · | -1
COC(=O)c1sccc1N/N=C/c1cccc(Oc2ccccc2)c1 | 1 | 2 | 11* | 1 | 2 | -1
CCOC(=O)CC(=O)CSc1nc(-c2ccc3c(c2)OCO3)cc(C(F)(F)F)c1C#N | 60* | · | · | · | 0 | ·
Cn1c2ccccc2c2cc(C(=O)N3CCN(CCO)CC3)sc21 | 68* | 0 | 1 | 3 | 5.4* | 1
COc1ccc(/C=C2\SC(=S)N(CCCC(=O)Nc3ccccc3C(=O)O)C2=O)cc1OC | -5 | 0 | 0 | 6.3* | 1 | -1
CC(=O)c1ccc(N2CCN(S(=O)(=O)c3cc4[nH]c(=O)c(=O)[nH]c4cc3C)CC2)cc1 | 47* | 1 | 11* | -2 | 0 | -1
CC(=O)N1N=C(c2ccc(NS(=O)(=O)c3ccccc3)cc2)CC1c1ccco1 (centres undefined) | 1 | -4 | 1 | -1 | -2 | -1
CN(Cc1cccc(Cl)c1Cl)C(=O)CCNC(=O)c1ccco1 | -1 | 4.1* | -1 | 3 | -1 | 0
CCN(CC(=O)Nc1ccccc1C(F)(F)F)C(=O)c1oc2ccc(OC)cc2c1C | 0 | 4.2* | 5 | -1 | 1 | 0
CC(=O)c1cccc(NC(=O)N2CCC(NC(=O)c3ccco3)CC2)c1 | 1 | -1 | -2 | -1 | 0 | -1
CCOC(=O)Cc1nnc(NC(=O)COc2ccc(OC)cc2)s1 | 0 | 0 | -2 | 3 | 4.7* | -2
COc1ccccc1C(O)Cc1nc2ccccc2n1C (centres undefined) | 2 | 0 | 4 | 1 | 0 | -1
